Experiment [1] in a line: small molecules captured by biotinylated probe aFSTL3 – biochemical, small-molecule microarray, fluorescence 635/667, stem cell growth factor project, primary screen (AID 1064).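 Also: measures binding of the biotinylated anti-FSTL3 antibody to printed compounds.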 The note with it: higher = more signal.
Experiment [2] can be described thus: binders from COS7 lysate, DM2A8 probe, primary screen, torsin A project, cell lysate, small-molecule microarray, fluorescence 635/667 (AID 1065). The note with it: higher = more signal, COS7 lysate expressing mutant human TOR1A.
The nature of experiment [3]: small molecules captured by biotinylated probe aFGF2 – biochemical, small-molecule microarray, fluorescence 635/667, stem cell growth factor project, primary screen (AID 1067).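 Also: measures binding of biotinylated aFGF2 protein to printed compounds on slides; z-score merges feature fluorescence and signal-to-noise across triplicate slides.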 The note with it: higher = more signal.
Experiment [4] is described as follows: small molecules captured by biotinylated probe aFGF10 – biochemical, small-molecule microarray, fluorescence 635/667, stem cell growth factor project, primary screen (AID 1071).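 Also: score merges 667 nm spot intensity and signal to noise from triplicate slides.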 The following applies: higher = more signal.
Experiment [5] deals with Neurogenic locus notch homolog protein 2 (Homo sapiens) (UniProt Q04721). Put plainly: small molecules binding Notch2 protein – biochemical, small-molecule microarray, 635 nm fluorescence, stem cell growth factors, primary screen (AID 1073). The following applies: higher = more signal.
The target in experiment [6] is Pro-neuregulin-1, membrane-bound isoform (Homo sapiens) (UniProt Q02297). The experiment in a line: small molecules binding neuregulin-1 protein – biochemical, small-molecule microarray, fluorescence 635/667, psychiatric disease protein project, primary screen (AID 1075).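 Also: score combines 667 nm spot fluorescence with signal to noise.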 The note with it: NRG1 binding, 635 nm fluorescence, higher = more signal.
Experiment [7] deals with Neuregulin-1 EGF-like domain. The experiment in a line: small molecules binding NRG1 EGF domain – biochemical, small-molecule microarray, 635 nm fluorescence, primary screen (AID 1081).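 Also: binding of the protein to compounds printed on small-molecule microarray slides.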 The following applies: higher = more signal.
Experiment [8] in a line: FRG1 expression reporter modulators in myotubes – cell-based, C2C12 myotubes, firefly/Renilla luciferase, luminescence, FRG1 inhibition for FSHD, primary screen (AID 1084). The following applies: FRG1 promoter luciferase, higher = more signal, called active from +8 up or from −8 down.
Experiment [9] in a line: small molecules captured by biotinylated probe aFST – biochemical, small-molecule microarray, fluorescence 635/667, stem cell growth factor project, primary screen (AID 1086).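 Also: score merges 667 nm fluorescence with signal-to-noise of each printed compound spot.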 The note with it: higher = more signal.
Experiment [10] is described as follows: binders of probe aHhip on microarray, primary screen, stem cell growth factor project, biochemical, small-molecule microarray, fluorescence 635/667 (AID 1087).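 Also: score merges spot fluorescence at 667nm with spot signal to noise ratio.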 The following applies: higher = more signal.
The test system of experiment [11] is PRMT1 (protein arginine N-methyltransferase 1). The experiment in a line: small molecules binding arginine methyltransferase PRMT1 – biochemical, small-molecule microarray, 635 nm fluorescence, primary screen (AID 1088).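 Also: binding of Prmt1 protein to compounds spotted on small-molecule microarray slides.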 The following applies: higher = more signal.
A short description of experiment [12]: growth effects on S. cerevisiae YJM789 – YJM789 clinical isolate, OD600, 24 h, basal, primary screen (AID 1089).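 Also: growth of clinical yeast isolate S. cerevisiae YJM 789 seeded 1000 cells per well; test concentration not given here.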 The following applies: higher = more signal, called active from +8 up or from −8 down.
Experiment [13] can be described thus: S. pombe growth modifiers, basal conditions – strain 972, OD600, 24 h, no modulator, primary screen (AID 1090).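 Also: basal condition with compound alone and no growth modifier present; test concentration not given here.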 The note with it: S. pombe 972 growth, higher = more signal, called active from +8 up or from −8 down.
A short description of experiment [14]: budding yeast growth modifiers under rapamycin – strain BY4716, OD600, 96 h, primary screen (AID 1091). Also: test concentration not given here. The following applies: S. cerevisiae BY4716 + rapamycin, higher = more signal, called active from +8 up or from −8 down.
Experiment [15] addresses Torsin-1A-interacting protein 2 (Homo sapiens) (UniProt Q8NFQ8). Put plainly: small molecules binding lysate-expressed LULL1 – cell lysate, human LULL1 lysate, 635/667 nm fluorescence, primary screen (AID 1092).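 Also: probe is lysate of COS7 cells overexpressing human LULL1; score merges per-feature 667 nm fluorescence with signal-to-noise.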 The note with it: small-molecule microarray, hLULL1 lysate binding, 635 nm fluorescence; higher = more signal.
Experiment [16] is described as follows: optical density change of DRC41 E. coli – strain DRC41, OD650, 24 h, E. coli filamentation project, primary screen (AID 1093).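 Also: MC1000 strain lacking acrAB efflux and sulA so SOS filamentation is blocked; test concentration not given here.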 The following applies: E. coli DRC41 growth, higher = more signal, called active from +8 up or from −8 down.
Experiment [17] is described as follows: probe aLefty2 binding to arrayed compounds – biochemical, biotinylated probe, 635/667 nm fluorescence, primary screen (AID 1094).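 Also: score merges spot fluorescence near 667 nm with spot signal-to-noise ratio.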 The note with it: small-molecule microarray, higher = more signal.
Experiment [18] has as its system Noggin (protein binding on small-molecule microarray). Put plainly: small molecules binding Noggin protein – biochemical, 635/667 nm fluorescence, primary screen (AID 1095).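 Also: score merges 667 nm feature fluorescence with signal to noise over triplicate slides.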 The following applies: 635 nm fluorescence, higher = more signal.
Experiment [19] addresses Neurogenic locus notch homolog protein 3 (Homo sapiens) (UniProt Q9UM47). Put plainly: small molecules binding NOTCH3 protein – biochemical, 635/667 nm fluorescence, primary screen (AID 1096). The note with it: small-molecule microarray, 635 nm fluorescence, higher = more signal.
The nature of experiment [20]: probe aEGFR binding to arrayed compounds – biochemical, biotinylated probe, 635/667 nm fluorescence, primary screen (AID 1097).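 Also: probe is a biotinylated anti-EGFR antibody binding compounds printed on slides; score combines fluorescence near 667 nm and signal to noise of each spot.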 The following applies: small-molecule microarray, higher = more signal.

Structures are written as SMILES. Activity calls are given as the source filed them.

Pro-neuregulin-1, membrane-bound isoform (Homo sapiens), sequence (Q02297 whole entry, looked up, the tested form may be a part, canonical isoform): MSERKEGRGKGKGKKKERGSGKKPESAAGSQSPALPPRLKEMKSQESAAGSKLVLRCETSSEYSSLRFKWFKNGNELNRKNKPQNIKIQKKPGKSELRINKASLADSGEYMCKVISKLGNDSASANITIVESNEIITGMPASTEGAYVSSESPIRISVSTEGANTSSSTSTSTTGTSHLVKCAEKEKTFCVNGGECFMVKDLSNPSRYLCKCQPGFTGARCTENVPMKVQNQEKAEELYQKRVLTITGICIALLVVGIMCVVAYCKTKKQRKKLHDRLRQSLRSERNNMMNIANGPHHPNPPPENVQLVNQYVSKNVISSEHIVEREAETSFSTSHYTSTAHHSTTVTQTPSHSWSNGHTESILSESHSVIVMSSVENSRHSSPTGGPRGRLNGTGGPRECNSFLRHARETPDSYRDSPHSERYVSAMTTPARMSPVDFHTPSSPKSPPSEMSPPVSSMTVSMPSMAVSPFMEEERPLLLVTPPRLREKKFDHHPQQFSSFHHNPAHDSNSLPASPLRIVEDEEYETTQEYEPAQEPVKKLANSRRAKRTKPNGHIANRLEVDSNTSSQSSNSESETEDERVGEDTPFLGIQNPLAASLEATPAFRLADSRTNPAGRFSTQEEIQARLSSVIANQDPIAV
Torsin-1A-interacting protein 2 (Homo sapiens), sequence (Q8NFQ8 whole entry, looked up): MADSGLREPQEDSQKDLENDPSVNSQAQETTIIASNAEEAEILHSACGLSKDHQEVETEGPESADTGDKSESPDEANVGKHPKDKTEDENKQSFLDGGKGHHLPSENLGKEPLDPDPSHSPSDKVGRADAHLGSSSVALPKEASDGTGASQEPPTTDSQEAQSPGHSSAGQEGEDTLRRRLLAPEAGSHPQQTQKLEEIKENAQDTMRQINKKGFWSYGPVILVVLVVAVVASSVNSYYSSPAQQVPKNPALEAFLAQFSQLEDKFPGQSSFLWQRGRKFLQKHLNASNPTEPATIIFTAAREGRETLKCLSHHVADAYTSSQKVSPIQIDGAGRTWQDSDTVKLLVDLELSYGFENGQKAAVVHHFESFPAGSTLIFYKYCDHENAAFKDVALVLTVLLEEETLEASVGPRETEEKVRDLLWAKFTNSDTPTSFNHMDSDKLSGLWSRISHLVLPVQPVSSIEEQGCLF
Neurogenic locus notch homolog protein 3 (Homo sapiens), sequence (Q9UM47 whole entry, looked up): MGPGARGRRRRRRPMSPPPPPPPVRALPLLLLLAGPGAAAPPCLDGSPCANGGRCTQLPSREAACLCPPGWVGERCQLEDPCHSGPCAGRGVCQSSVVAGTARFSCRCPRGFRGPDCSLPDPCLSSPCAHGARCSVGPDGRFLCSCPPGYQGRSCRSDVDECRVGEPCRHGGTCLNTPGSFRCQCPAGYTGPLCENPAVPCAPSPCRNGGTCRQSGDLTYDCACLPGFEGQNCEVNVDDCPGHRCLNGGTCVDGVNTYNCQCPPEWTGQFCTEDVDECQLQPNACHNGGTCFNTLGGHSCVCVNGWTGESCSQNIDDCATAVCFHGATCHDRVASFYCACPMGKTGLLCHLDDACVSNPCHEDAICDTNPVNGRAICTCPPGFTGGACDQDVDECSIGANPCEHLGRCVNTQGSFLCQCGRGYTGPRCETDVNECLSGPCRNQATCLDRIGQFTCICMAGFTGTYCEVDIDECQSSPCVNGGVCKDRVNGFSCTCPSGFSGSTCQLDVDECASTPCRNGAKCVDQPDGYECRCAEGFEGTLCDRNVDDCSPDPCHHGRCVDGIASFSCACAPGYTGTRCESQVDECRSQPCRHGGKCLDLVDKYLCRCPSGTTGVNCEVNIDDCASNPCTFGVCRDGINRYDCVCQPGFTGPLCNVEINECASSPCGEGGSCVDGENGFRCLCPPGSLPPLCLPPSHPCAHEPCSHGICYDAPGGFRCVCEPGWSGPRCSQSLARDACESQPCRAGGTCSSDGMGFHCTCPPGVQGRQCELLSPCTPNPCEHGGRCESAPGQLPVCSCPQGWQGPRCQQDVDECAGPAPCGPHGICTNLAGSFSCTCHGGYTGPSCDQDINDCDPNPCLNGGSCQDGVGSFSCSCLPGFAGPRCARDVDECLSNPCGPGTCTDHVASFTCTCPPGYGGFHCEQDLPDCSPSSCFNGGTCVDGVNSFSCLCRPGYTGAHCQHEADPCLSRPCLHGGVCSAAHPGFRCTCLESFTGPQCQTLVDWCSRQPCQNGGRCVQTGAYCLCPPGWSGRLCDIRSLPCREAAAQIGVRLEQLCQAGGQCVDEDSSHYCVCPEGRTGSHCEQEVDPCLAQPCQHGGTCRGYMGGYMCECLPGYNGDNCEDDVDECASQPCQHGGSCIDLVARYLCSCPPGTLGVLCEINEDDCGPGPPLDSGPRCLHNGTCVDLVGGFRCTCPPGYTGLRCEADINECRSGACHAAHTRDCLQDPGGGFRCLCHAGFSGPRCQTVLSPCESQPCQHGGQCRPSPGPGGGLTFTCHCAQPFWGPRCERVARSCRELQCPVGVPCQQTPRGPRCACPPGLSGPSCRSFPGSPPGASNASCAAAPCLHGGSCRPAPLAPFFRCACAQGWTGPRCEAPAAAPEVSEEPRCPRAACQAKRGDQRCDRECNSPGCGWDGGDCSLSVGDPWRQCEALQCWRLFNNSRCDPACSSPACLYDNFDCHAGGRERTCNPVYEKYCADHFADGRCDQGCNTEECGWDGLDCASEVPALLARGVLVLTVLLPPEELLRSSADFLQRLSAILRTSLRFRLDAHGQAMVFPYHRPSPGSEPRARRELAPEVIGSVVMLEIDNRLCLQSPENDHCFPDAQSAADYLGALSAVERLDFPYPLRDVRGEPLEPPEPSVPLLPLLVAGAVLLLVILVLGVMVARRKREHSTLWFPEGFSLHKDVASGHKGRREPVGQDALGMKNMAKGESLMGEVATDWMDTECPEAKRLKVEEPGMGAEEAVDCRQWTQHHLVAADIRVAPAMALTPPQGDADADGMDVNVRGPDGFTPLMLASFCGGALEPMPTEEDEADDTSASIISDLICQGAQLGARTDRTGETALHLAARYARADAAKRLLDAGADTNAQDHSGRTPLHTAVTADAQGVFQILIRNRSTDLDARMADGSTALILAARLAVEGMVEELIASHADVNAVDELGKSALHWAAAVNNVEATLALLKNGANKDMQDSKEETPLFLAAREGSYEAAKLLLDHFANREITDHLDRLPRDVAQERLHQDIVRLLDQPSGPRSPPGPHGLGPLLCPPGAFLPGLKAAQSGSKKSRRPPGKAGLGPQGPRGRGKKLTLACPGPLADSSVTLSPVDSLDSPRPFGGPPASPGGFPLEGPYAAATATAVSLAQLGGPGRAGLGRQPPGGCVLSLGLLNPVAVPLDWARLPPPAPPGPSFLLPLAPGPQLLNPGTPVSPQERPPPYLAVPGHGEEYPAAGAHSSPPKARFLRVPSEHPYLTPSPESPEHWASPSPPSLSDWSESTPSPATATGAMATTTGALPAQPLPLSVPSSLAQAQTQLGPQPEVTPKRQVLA

On to `COC(=O)[C@@]1(Cc2ccccc2)[C@H]2c3cc(C(=O)N(C)C)n(Cc4ccc(Cl)c(C(F)(F)F)c4)c3C[C@H]2CN1C(=O)c1ccccc1`, for which the composite z-score in experiment [1] was found to be 0.0539; in experiment [2], 0.277; in experiment [3] it was 0.372; in experiment [4], 1.09; in [5] it was 1.61; in experiment [6], 1.35. Further, the composite z-score in [7] worked out at 1.18; in experiment [9], 1.51; in experiment [10], 0.26; in experiment [11] it was 0.813; in experiment [15] it was 2.74; in experiment [17], 0.146. Also, the composite z-score came out at 1.59 in experiment [18], 1.01 in experiment [19] and 0.0926 in experiment [20]. In addition, the z-score in experiment [8] is -3.33 (inactive); in [12] it was 1.01 (inactive); in experiment [13], 1.45 (inactive); in experiment [14], 3.56 (inactive); in [16], -1.12 (inactive).

Regarding `COc1ccc(CCNC(=O)[C@@]2(c3ccc([N+](=O)[O-])cc3)CC(=O)N(C3CCCCC3)[C@@H]2c2ccc(CO)cc2I)cc1`, the composite z-score was determined as 0.897 in [1]; 0.0603 in experiment [2]; 0.0903 in experiment [3]; 0.33 in experiment [4]; 0.964 in experiment [5]; 0.486 in experiment [6]. The composite z-score in [7] is 0.827; in experiment [9], -0.121; in [10] it was 0.386; in experiment [11], 1.39; in [15], 2.34; in experiment [17] it was -0.0544. Besides, the composite z-score in experiment [18] was determined as 0.153; in [19], 0.594; in experiment [20] it was 0.227. For the same compound, the z-score is -1.64 (inactive) in [8]; 0.717 (inactive) in experiment [12]; 0.0908 (inactive) in experiment [13]; 5.88 (inactive) in experiment [14]; 0.793 (inactive) in experiment [16].

In the case of `Cc1c(NC(=O)/C(C#N)=C/C=C/c2ccc([N+](=O)[O-])cc2)c(=O)n(-c2ccccc2)n1C`, the composite z-score is -0.309 in experiment [1]; 0.129 in experiment [2]; -0.0718 in experiment [3]; 0.906 in experiment [4]; 1.63 in experiment [5]; 1.65 in experiment [6]. In addition, the composite z-score in experiment [7] was 1.25; in [9] it was 0.854; in experiment [10], -0.0867; in experiment [11] it was 1.49; in experiment [15], 3.17; in [17], -0.022. In addition, the composite z-score in [18] amounted to 0.305; in experiment [19], 1.04; in experiment [20] it was 0.0506. Further, the z-score in experiment [8] was 3.34 (inactive); in experiment [12] it was 0.437 (inactive); in experiment [13], -0.914 (inactive); in [14], 0.0795 (inactive); in experiment [16] it was -1.46 (inactive).

Turning to `COC(=O)C(CC#Cc1ccc2c(c1)[C@]1(C(=O)N2)[C@H](C(N)=O)[C@H]2C(=O)O[C@H](c3ccccc3)[C@H](c3ccccc3)N2[C@@H]1c1ccccc1OCCO)C(=O)OC`, the composite z-score in [1] was 0.29; in [2] it was 1.81; in experiment [3], -0.0122; in [4], 0.765; in experiment [5] it was -0.21; in experiment [6] it was 1.67. Further, the composite z-score was 1.4 in [7]; -0.275 in [9]; -0.0994 in experiment [10]; 1.56 in experiment [11]; 3.13 in experiment [15]; -0.075 in [17]. The composite z-score in experiment [18] is 0.877; in [19], 0.576; in [20], 0.0167. Further, the z-score is 1.69 (inactive) in experiment [8]; 2.79 (inactive) in experiment [12]; 0.943 (inactive) in [13]; 5.37 (inactive) in [14]; 1.12 (inactive) in experiment [16].

For `CCCN1C(=O)[C@@]2(c3ccc([N+](=O)[O-])cc3)CC(=O)N(C3CCCCC3)[C@@H]2c2ccc(CO)cc21`, the composite z-score is -0.439 in experiment [1]; -0.768 in [2]; -0.0131 in experiment [3]; -0.201 in experiment [4]; -0.553 in experiment [5]; -0.154 in [6]. Besides, the composite z-score in [7] is 1.23; in experiment [9], -0.479; in experiment [10], 0.137; in experiment [11] it was 0.254; in experiment [15], -0.298; in experiment [17] it was 0.198. Also, the composite z-score in experiment [18] is 0.73; in [19], -0.327; in experiment [20] it was 0.0785. The z-score in [8] was 0.693 (inactive); in [12], -0.383 (inactive); in [13], 1.29 (inactive); in [14], -0.117 (inactive); in [16], -0.0384 (inactive).

The values above are taken from PubChem BioAssay.
